Compound activity as filed in PubChem.
DT40 TDP1 CPT: qHTS for Inhibitors of human tyrosyl-DNA phosphodiesterase 1 (TDP1): qHTS in cells in presence of CPT; chicken DT40 Tdp1-/-;hTDP1 cells + 20 nM CPT, ATP luminescence, 48 h; Potency, µM (top dose mostly 46.2 µM), for the others: at the highest dose activity change, negative = growth inhibition, most hits filed as inhibitors; 12% of 420,000 active; note: potency is the fitted concentration of half-maximal effect; nearly all actives have a fitted effect of over 55% in size
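Chicken DT40 Tdp1-/- cells complemented with human TDP1, 400 cells/well, exposed to compounds plus 20 nM camptothecin for at least 48 h at 37 C; viability read as ATP content by CellTiter-Glo luminescence.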
ELG1 DNA repair: qHTS screen for small molecules that inhibit ELG1-dependent DNA repair in human embryonic kidney (HEK293T) cells expressing luciferase-tagged ELG1; HEK293T ELG1-luciferase reporter, luminescence, 16 h; DNA damage induced by 5-fluorouridine; Potency, µM (doses to about 46.1 µM), inactives show at the highest dose activity change, negative = inhibition, most hits filed as inhibitors; 2.3% of 330,000 active; AID 504467, 2011; note: potency is the fitted concentration of half-maximal effect; nearly all actives have a fitted effect of over 55% in size
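DMSO vehicle served as the neutral condition. Each well held 2,000 cells given 5-fluorouridine plus compound; after 16 hr at 37 °C/5% CO2, ONE-Glo was added and luciferase measured 30 min later.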
TDP1 block: qHTS Assay for Inhibitors of Tyrosyl-DNA Phosphodiesterase (TDP1). Tyrosyl-DNA phosphodiesterase 1 (Homo sapiens), Q9NUW8. 0.28% of 350,000 active. recombinant TDP1, AlphaScreen DNA substrate cleavage. Potency, µM (titrated, usually from 130 µM), for the others: top-dose activity change, negative = inhibition, actives largely listed as inhibitors; note: potency is the fitted concentration of half-maximal effect; nearly all actives have a fitted effect of over 40% in size
Target sequence (Q9NUW8 whole entry, looked up): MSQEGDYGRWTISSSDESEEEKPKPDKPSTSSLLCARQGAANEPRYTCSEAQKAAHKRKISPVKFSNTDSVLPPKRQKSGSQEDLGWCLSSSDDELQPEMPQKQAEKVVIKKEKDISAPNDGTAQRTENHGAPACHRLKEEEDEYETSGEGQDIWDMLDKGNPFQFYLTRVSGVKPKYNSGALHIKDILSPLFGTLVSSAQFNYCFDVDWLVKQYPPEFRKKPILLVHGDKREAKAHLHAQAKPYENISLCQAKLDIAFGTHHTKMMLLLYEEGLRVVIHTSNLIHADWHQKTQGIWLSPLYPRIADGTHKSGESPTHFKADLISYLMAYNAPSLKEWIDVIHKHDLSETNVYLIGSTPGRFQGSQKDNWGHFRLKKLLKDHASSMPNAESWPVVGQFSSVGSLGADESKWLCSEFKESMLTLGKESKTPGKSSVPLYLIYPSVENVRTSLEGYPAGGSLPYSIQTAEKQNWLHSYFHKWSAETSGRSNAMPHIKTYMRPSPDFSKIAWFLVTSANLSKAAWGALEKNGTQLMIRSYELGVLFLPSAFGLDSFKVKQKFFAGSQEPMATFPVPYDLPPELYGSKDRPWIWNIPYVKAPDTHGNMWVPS
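Recombinant E. coli-expressed Tdp1 (1 nM) preincubated with compound 15 min at RT, then 5'-biotin/3'-phosphotyrosine-FITC DNA substrate (15 nM) added for 5 min. AlphaScreen beads (10 ug/ml) added, 10 min RT; tyrosine-FITC cleavage read as signal loss.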
Giardia kill: Small Molecules that selectively kill Giardia lamblia: qHTS; Giardia lamblia trophozoite viability; activity change, % at 7.66 µM, hits read low; 0.15% of 340,000 active; AID 540267, 2011; in the data active = activity change below about -80%; inconclusive = between about -30% and that limit;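 note: parasites exposed to compound for two days anaerobically before the ATP read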
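Luminescence from cellular ATP indicates surviving trophozoites (100 cells/well) following 48 hrs anaerobic compound treatment at 37 deg C; signal develops 15-30 min at room temperature.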
IL-1B inflam inh: qHTS for Inhibitors of Inflammasome Signaling: IL-1-beta AlphaLISA Primary Screen; THP-1 LPS/ATP IL-1B secretion, AlphaLISA, 16 h; active compounds read low; activity change, % at 57.5 µM; 4.7% of 360,000 active; AID 743279, 2014; in the data active = activity change below about -50%; inconclusive = mostly about -30% to -49%
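Secreted IL-1B measured by AlphaLISA bead assay after 16 h compound exposure of THP-1 cells; compounds (final up to 57.5 uM) added 1 h before LPS (250 ng/mL) and ATP (1.25 mM) stimulation; lower signal means less secretion.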
DT40 TDP1 no CPT: qHTS for Inhibitors of human tyrosyl-DNA phosphodiesterase 1 (TDP1): qHTS in cells in absence of CPT; DT40 Tdp1-/- hTDP1 cells, no CPT, ATP luminescence, 48 h; 15% of 420,000 active; Potency, µM (series often up to 46.2 µM), for inactives: at the top dose activity change, negative = growth inhibition, hits mostly inhibitors; note: potency is the fitted concentration of half-maximal effect; nearly all actives have a fitted effect of over 55% in size
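A cellular qHTS used chicken DT40 cells lacking endogenous Tdp1 but carrying stably transfected human TDP1. Compounds were applied without camptothecin, and cell growth kinetics were judged by ATP-dependent luminescence after ≥48 hr.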
An asterisk follows results filed as active; i = inactive; ? = inconclusive; . = no result given. Sampled rows, rich in hits. Any-hit rate of the full collection: about 19%. Unless noted, calls come from the whole dose curve; as a rule, active = well fitted curve in the direction sought with a large enough effect; inconclusive = small, poorly fitted or top-dose-only effect, or another doubt; inactive = no such curve, though single readings can be large; an effect the other way counts as inactive or inconclusive. % is set by controls: 0 for no effect and ±100 for the full control effect.

SMILES	DT40 TDP1 CPT	ELG1 DNA repair	TDP1 block	Giardia kill	IL-1B inflam inh	DT40 TDP1 no CPT
Cc1cccc2c1NC(=O)C2=O	?	.	.	16	4	-6%
CCOCCCNC(=O)c1[nH]c2cc(C)ccc2c1Sc1ccc(Cl)cc1	?	.	14%	.	.	-21%
CCCN(CC(=O)Nc1ccccc1OC)C(=O)C1CCCC1	?	4%	-3%	-2	4	21µM*
O=C(Nc1ccc(F)cc1)c1ccccc1CC[N+](=O)[O-]	1%	11%	0%	-16	14	-26%
O=S(=O)(CCc1ccncc1)c1ccc(Cl)cc1	-16%	?	.	-12	24	?
CCC1([N+](=O)[O-])COC(c2ccc(OC)cc2)OC1 (stereo not given)	16%	.	.	-5	-11	1%
COC(=O)N1CCCCC1c1cc(C(=O)NCc2ccc(F)cc2)no1 (stereo not given)	-6%	.	.	.	-5	-9%
C[C@H]1CN([C@@H](C)CO)C(=O)Cc2cc(NC(=O)CCC(F)(F)F)ccc2O[C@H]1CN(C)S(=O)(=O)c1ccc(F)cc1	7.3µM*	-2%	1%	8	54	6.5µM*
CC(=Nc1ccc(O)cc1)c1sc2ccccc2c1O	15µM*	?	3%	-10	-5	13µM*
Cc1ccc(SCCc2cc[n+](CC(=O)c3ccccc3)cc2)cc1	16µM*	?	0%	-9	-151*	16µM*
Cc1cc(C)n2c(Br)c(CSc3nc4ccccc4s3)nc2n1	-26%	?	0%	9	-5	18µM*
CCCC(=O)NC(Nc1cccc(C(F)(F)F)c1)C(Cl)(Cl)Cl (stereo not given)	?	2%	-4%	12	8	21µM*
Cc1cc(-c2csc(NC(=O)c3ccc(=O)n(C)n3)n2)c(C)n1CC1CCCO1 (stereo not given)	-24%	-19%	50µM*	33	?	-14%
O=C(c1cnccn1)N1CCC[C@@]2(CCN(Cc3cc(C(F)(F)F)cc(C(F)(F)F)c3)C2)C1	3%	.	.	.	.	?
COc1cc2c(cc1OC)C(COc1ccc([N+](=O)[O-])cc1)N(C(C)=O)CC2 (stereo not given)	23µM*	8.2µM*	.	11	-4	18µM*
Cc1cccc(COC[C@H](CC(C)C)N2CCN(C(=O)c3ccc(C(F)(F)F)cc3)CCC2=O)c1	?	.	.	.	?	16µM*
Fc1ccc(NC(=S)NCc2ccccc2Cl)cc1	0%	-16%	3%	-20	-71*	-4%
CCN1CCc2c(sc(NC(=O)c3ccc(S(=O)(=O)N(C)c4ccccc4)cc3)c2C(=O)NC)C1	16µM*	?	8%	-14	0	21µM*
CC(C)(C)n1nnnc1C(c1ccc(C#N)cc1)N1CCCC2(CCCCC2)C1 (stereo not given)	21µM*	-1%	0%	-10	?	23µM*
COc1cccc(-c2cccc(NC(=O)C3CCN(C4CCOCC4)CC3)c2)c1	5%	?	0%	19	-12	-3%
O=C(Cc1ccc(Cl)cc1)c1c[nH]c(C(=O)NCCCn2ccnc2)c1	0%	-3%	6%	-10	14	7%
Cc1nc2c3cc(F)ccc3n(CCN3CCCCC3)c2s1	6.5µM*	0%	-5%	?	?	7.3µM*
COc1ccc(OC)c(NC(=O)COC(=O)/C=C/c2ccc(Cl)cc2)c1	-5%	19%	2%	9	7	-1%
Cc1ccccc1C(=O)N1CCN(c2ccc(NC(=O)c3cccc(OC(C)C)c3)cc2)CC1	3.7µM*	16µM*	6%	-9	-1	3.3µM*
O=C(NC1CCCCNC1=O)c1ccco1 (stereo not given)	3%	-2%	.	7	4	-3%
SMILES	DT40 TDP1 CPT	ELG1 DNA repair	TDP1 block	Giardia kill	IL-1B inflam inh	DT40 TDP1 no CPT
CCCN(CCC)S(=O)(=O)c1ccc(C(=O)Nc2nc3c(s2)CCc2ccccc2-3)cc1	16µM*	?	3%	-4	38	15µM*
O=C(CN1CCN(S(=O)(=O)c2ccc(Cl)cc2)CC1)Nc1ccc2c(c1)OCO2	?	-14%	6%	11	-19	29µM*
COc1ccc(Br)cc1CN(C)CC(=O)NCc1ccc(F)cc1	?	?	.	3	?	18µM*
CC(C)c1ccc(NC(=O)CSc2nc3ccccc3nc2Cc2ccccc2)cc1	?	.	3%	.	.	-24%
CN1OC[C@@H]2CN(S(=O)(=O)c3cccc4ccccc34)[C@H](c3ccc(-c4ccccc4)cc3)C[C@@H]21	?	.	.	.	25	23µM*
C/C(=N\NC(N)=S)C1(C)CCCCC1	?	-28%	5%	-1	-2	13µM*
O=c1[nH]nc(SCc2cc(Cl)ccc2Cl)c(=O)[nH]1	?	?	-3%	4	19	-9%
Cc1cc(C)cc(NC(=O)CN2CCCN(S(=O)(=O)c3ccc(Br)s3)CC2)c1	?	-21%	6%	0	?	?
CCOc1ccc(-n2c(SCc3ccc(C(=O)OC)o3)nc3c([nH]c4ccccc43)c2=O)cc1	23µM*	.	1%	.	.	?
COc1cc2c(cc1OC)C(c1ccc(F)cc1)N(c1cccc(C#N)c1)C(=O)C2 (stereo not given)	15µM*	.	-4%	.	.	?
Cc1ccc(N2C(=O)CCC2=O)c(C)c1	4%	.	.	6	-6	-2%
CC1CCCN(Cc2c(O)ccc3c(=O)c(Oc4ccccc4Cl)c(C(F)(F)F)oc23)C1 (stereo not given)	2%	.	0%	.	.	11%
O=C(CC(c1ccccc1)C1CCCCC1=O)c1ccccc1 (stereo not given)	18µM*	.	.	5	12	16µM*
CC(C)NC(=O)NC(=O)COC(=O)c1cc[n+]([O-])cc1	-2%	-14%	1%	25	-2	0%
